Screening data from PubChem.
Shiga toxin inh: inhibitors of Shiga toxin in Vero cells | Vero cells, Shiga toxin protein synthesis inhibition reporter | inhibition, % at 38.7 µM | 290,000 tested, 9.2% active; in the data active means inhibition mostly above about 28%, no sharp cut-off; inactive means mostly below about 43%; further: 0% is about no effect
Pf growth 48h: P. falciparum growth inhibition at 48 hours (one generation). P. falciparum luciferase growth in erythrocytes, 48 h. Potency, µM (top dose mostly 28.7 µM), for inactives: at the top dose activity change, negative = inhibition, hits mostly inhibitors. 310,000 tested, 5.9% active; further: potency means the concentration at half of the fitted maximal effect; on the % scale 0 is the no-effect control and ±100 the full control effect
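In quantitative HTS format, infected erythrocytes bearing luciferase-reporter parasites were treated for a single generation at 37 C. Luminescence after adding detection reagent served as the growth measure.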
NS1 function inh: influenza NS1 inhibition; Potency, µM (highest dose often 46.1 µM), inactives show at the highest dose activity, positive = more growth; 270,000 tested, 0.4% active; calls by dose curve; further: potency means the concentration at half of the fitted maximal effect; actives are rising curves; nearly all actives have a fitted effect of over 50% in size
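Read-out: OD600 growth recovery of NS1-expressing budding yeast. Cells grown overnight at 30C in -URA glucose medium, washed, resuspended and diluted 1:100 in 2% galactose assay medium, pH 6.0. Same strain lacking NS1 served as positive control.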
SARS PLP yeast: inhibitors of SARS-CoV papain-like protease in yeast | S. cerevisiae expressing SARS-CoV PLpro, growth rescue | Potency, µM (doses to about 32.9 µM), without a hit: at the top dose activity, positive = growth rescue, hits mostly activators | 330,000 tested, 0.19% active | AID 485353; calls by dose curve; further: potency means the concentration at half of the fitted maximal effect; 0% is about no effect; nearly all actives have a fitted effect of over 55% in size
CHX counter: counter-screen hit for Shiga toxin inhibitors, cycloheximide; max response, %; cell reporter, cycloheximide protein synthesis inhibition counterscreen; 300,000 tested, 12% active; in the data active means max response mostly above about 13%, no sharp cut-off; inactive means mostly below about 14%; further: read at 38.3 µM for the half of the compounds with a filed dose; 0% is about no effect
Pf growth 96h: P. falciparum growth inhibition at 96 hour, primary screen for plastid delayed-death inhibitors | P. falciparum luciferase reporter growth, 96 h | Potency, µM (series often up to 28.7 µM), without a hit: at the highest dose activity change, negative = inhibition, usual class: inhibitors | 320,000 tested, 6.9% active | AID 504834; further: potency means the concentration at half of the fitted maximal effect; on the % scale 0 is the no-effect control and ±100 the full control effect
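P. falciparum expressing integrated firefly luciferase, in erythrocytes at 2% hematocrit, 0.05% parasitemia, incubated with compounds 96 h at 37 C, 5% CO2. Growth inhibition read as loss of luminescence; two-generation exposure targets delayed-death apicoplast inhibitors.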
Starred values were filed as active, the others as inactive; [ ] = dose if it differs, or a comment. Only some compounds are listed: those with a hit (about 21% of all), similar ones and a draw of the others. Unless noted, the call rests on the fitted dose curve; in most records, active means well fitted inhibition curve with a large enough effect; inconclusive means small, poorly fitted or top-dose-only effect, or another doubt; inactive means no such curve, though single readings can be large or run the other way.

`COCCOC(=O)c1[nH]c2c(c1C)C(=O)CC(c1cccs1)C2` (configuration not stated) gave Shiga toxin inh -4.5, Pf growth 48h inconclusive, SARS PLP yeast -1.6%, CHX counter 19.9* and Pf growth 96h 136.1%.
Cc1ccc(OCCNC(=O)Cc2ccc(F)cc2)cc1 was read as Shiga toxin inh 1.4, Pf growth 48h -3.8%, NS1 function inh -9.1%, SARS PLP yeast 2.5%, CHX counter -1.1 and Pf growth 96h -14.4%.
For Cc1ccc(CNC(=O)C2CCCN(c3nc4ccccc4o3)C2)cc1 (configuration not stated) the results were Shiga toxin inh -14.6, Pf growth 48h 0.3%, NS1 function inh -9.5%, SARS PLP yeast 2.0%, CHX counter -4.2 and Pf growth 96h 0.0%.
Screening C=C(C)C1CC=C(C)/C(=N/NC(=O)COc2ccc(Cl)cc2)C1 (configuration not stated) returned Shiga toxin inh -11.0, Pf growth 48h 3.0%, NS1 function inh 11.5%, SARS PLP yeast inconclusive, CHX counter -4.9 and Pf growth 96h -13.6%.
Cc1ccc(OCCOC(=O)Nc2ccccc2)cc1 was read as Shiga toxin inh 24.1, Pf growth 48h 1.2%, NS1 function inh 5.6%, SARS PLP yeast -1.9%, CHX counter 11.7 and Pf growth 96h 0.6%.
For O=C(NCCOc1ccccc1)C(=O)NCC1CCCO1 (configuration not stated) the results were Shiga toxin inh 36.9*, Pf growth 48h 54.0%, NS1 function inh 0.6%, SARS PLP yeast -0.1%, CHX counter 11.6* and Pf growth 96h 23.0%.
Cc1cc(NC(=O)c2cccc(Cl)c2)n[nH]1 was read as Pf growth 48h 167.4%, SARS PLP yeast -3.8% and Pf growth 96h 101.9%.
Screening N#Cc1c(/N=C/N2CCOCC2)sc2c1CCCCC2 returned Shiga toxin inh 106.7*, Pf growth 48h 156.5%, NS1 function inh -26.2%, SARS PLP yeast 2.4%, CHX counter 23.6 and Pf growth 96h inconclusive.
O=C(O)c1cccc(-n2sc3ccccc3c2=O)c1 was read as Pf growth 48h 62.3%, SARS PLP yeast 8.6% and Pf growth 96h inconclusive.
`COCCN(C(=O)COC(=O)C(c1ccccc1)c1ccccc1)c1c(N)n(Cc2ccccc2)c(=O)[nH]c1=O` gave Pf growth 48h 10.4µM*, SARS PLP yeast 2.5% and Pf growth 96h 7.38µM*.
For Cc1ccc(C(C)C)c(OCC(=O)NNC(=O)C(C(C)C)N2C(=O)c3ccccc3C2=O)c1 (configuration not stated) the results were Shiga toxin inh -11.1, Pf growth 48h -19.1%, NS1 function inh -11.5%, SARS PLP yeast 25.7%, CHX counter -2.2 and Pf growth 96h 18.3%.
`O=C(OCn1nnc2ccccc2c1=O)C1CCCCC1` gave Shiga toxin inh 2.6, Pf growth 48h -2.5%, NS1 function inh -15.2%, SARS PLP yeast -8.7%, CHX counter 8.2 and Pf growth 96h 35.4%.
Cc1onc(-c2c(Cl)cccc2Cl)c1/C(N)=N/OC(=O)C(C)(C)C was read as Shiga toxin inh -2.9, Pf growth 48h 11.7µM*, NS1 function inh -4.5%, SARS PLP yeast -3.0%, CHX counter -2.2 and Pf growth 96h 8.28µM*.
O=C(N/N=C/c1cccnc1)c1cccc(Br)c1 was read as Shiga toxin inh 34.1, Pf growth 48h 5.3%, NS1 function inh -9.6%, SARS PLP yeast inconclusive, CHX counter 16.9* and Pf growth 96h 6.57µM*.
Screening O=C(/C=C/c1cccnc1)c1cc(F)ccc1O returned Shiga toxin inh -6.1, Pf growth 48h -2.3%, NS1 function inh 0.5%, SARS PLP yeast 0.2%, CHX counter -3.0 and Pf growth 96h inconclusive.
CCOC(=O)[C@H]1[C@H]2COc3ccc(OC)cc3[C@@H]2N2C(=O)CN(Cc3ccc(OC)cc3)C(=O)[C@@]12C was read as Pf growth 48h 6.57µM*, SARS PLP yeast inconclusive and Pf growth 96h inconclusive.
COc1ccc(COc2ccsc2C(=O)Nc2ccc(Cl)c(Cl)c2)cc1 was read as Shiga toxin inh 16.1, Pf growth 48h 20.6%, NS1 function inh -19.1%, SARS PLP yeast -1.5%, CHX counter 10.1 and Pf growth 96h 16.2%.
For Cc1nc2ccccc2c(=O)n1/N=C/C=C/c1ccccc1 the results were Shiga toxin inh 19.7, Pf growth 48h -6.0%, NS1 function inh -3.9%, SARS PLP yeast -0.6%, CHX counter 1.5 and Pf growth 96h 3.4%.
For Cc1ccc(OCc2cc(C(=O)N(C)CCc3nc4ccccc4[nH]3)no2)cc1C the results were Shiga toxin inh 21.5, Pf growth 48h inconclusive, NS1 function inh -19.6%, SARS PLP yeast -7.0%, CHX counter 27.0* and Pf growth 96h 63.4%.
For COc1ccc(-c2nnc(N(C)C(=O)C3CCCO3)s2)cc1 (configuration not stated) the results were Shiga toxin inh active, Pf growth 48h 124.6%, NS1 function inh -1.9%, SARS PLP yeast -11.2%, CHX counter 26.0* and Pf growth 96h -7.2%.
`Cc1csc(NC(=O)CCCNC(=O)c2ccc(Cl)cc2)n1` gave Pf growth 48h inconclusive, SARS PLP yeast 1.8% and Pf growth 96h -24.2%.
`N#Cc1ccc(OCc2noc(-c3ccsc3)n2)cc1` gave Shiga toxin inh 15.8, Pf growth 48h 150.7%, NS1 function inh -1.4%, SARS PLP yeast 0.7%, CHX counter 7.6 and Pf growth 96h 59.9%.
For CO/C(N)=C(\C#N)N=Cc1ccccc1Cl the results were Shiga toxin inh 49.1, Pf growth 48h 97.6%, SARS PLP yeast -2.0%, CHX counter 20.6* and Pf growth 96h 101.4%.
COc1ccc(C(=O)OCC(=O)NC(=O)NCc2ccccc2)cc1[N+](=O)[O-] was read as Pf growth 48h 4.9%, SARS PLP yeast -0.8% and Pf growth 96h -14.1%.
`C=CCn1c(SCC(=O)Nc2nnc(C)s2)nnc1C1CC1` gave Shiga toxin inh -23.4, Pf growth 48h 22.4%, NS1 function inh 26.0%, SARS PLP yeast 0.8%, CHX counter 16.4* and Pf growth 96h 25.1%.
Screening CNC(=O)N(O)C1N(/N=C/c2ccccc2O)C(=S)SC1(C)C (configuration not stated) returned Shiga toxin inh 28.2, Pf growth 48h -9.4%, NS1 function inh -2.7%, SARS PLP yeast 0.1%, CHX counter 15.3* and Pf growth 96h 62.9%.
`CCOc1c(C)cc(S(=O)(=O)NCc2ccccn2)c(C)c1C` gave Shiga toxin inh -2.2, Pf growth 48h 21.8%, NS1 function inh -3.5%, SARS PLP yeast 0.2%, CHX counter 1.5 and Pf growth 96h 8.2%.
Screening O=C(Nc1ccc2nc(-c3ccco3)c(-c3ccco3)nc2c1)N1CCCCCC1 returned Shiga toxin inh 8.3, Pf growth 48h inconclusive, NS1 function inh inconclusive, SARS PLP yeast -4.8%, CHX counter 5.1 and Pf growth 96h 10.4%.
